The source of these data is PubChem BioAssay (Tox21).

The nature of assay [1]: Nuclear factor erythroid 2-related factor 2/antioxidant responsive element (Nrf2/ARE) small molecule agonists: qHTS cell viability counter screen in human keratinocytes (AID 1919968; active means well fitted curve in the direction sought with a large enough effect in the repeat runs; an effect the other way counts as inactive or inconclusive; further: nearly all actives have a fitted effect of over 55% in size; further: potency means the concentration at half of the fitted maximal effect). The essentials: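 Measured as CellTiter-Fluor fluorescence, this readout tracks cytotoxicity in the same wells as the ARE-luciferase screen. HaCaT reporter cells (1,500/well) received compounds after a 5 h pre-incubation and were exposed for 23 h.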

Assay [2] is described as follows: Nuclear factor erythroid 2-related factor 2/antioxidant responsive element (Nrf2/ARE) small molecule agonists: luciferase reporter gene qHTS assay in human keratinocytes (AID 1919969). Further: nearly all actives have a fitted effect of over 35% in size. Further: potency means the concentration at half of the fitted maximal effect.
Assay [3] has as its target Gonadotropin-releasing hormone receptor (Homo sapiens) (UniProt P30968). Put plainly: Human gonadotropin-releasing hormone receptor (GnRHR) small molecule agonists, calcium flux assay in GnRHR-HEK293 cells (AID 1920063). Further: nearly all actives have a fitted effect of over 35% in size. Summed up: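 Fluorescence kinetics (480 nm excitation, 540 nm emission; 3 min, 1 s steps) report calcium mobilisation in human GnRHR-HEK293 cells in agonist mode. Dye incubation: 1 h, 37 C.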
Background: Calcium assays in cells follow changes in intracellular calcium, usually with a dye or a luminescent sensor.

The target of assay [4] is KiSS-1 receptor (Homo sapiens) (UniProt Q969F8). Put plainly: Human kisspeptin (KISS1R) small molecule agonists, calcium flux assay in KISS1R-HEK293 cells (AID 1920064; active means well fitted curve in the direction sought with a large enough effect in the repeat runs; an effect the other way counts as inactive or inconclusive). The essentials: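 Measures KISS1R agonism through calcium-sensitive dye fluorescence in stably transfected HEK293 cells, read for 3 min after pin-tool compound delivery; 15-point titrations in triplicate.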
KiSS-1 receptor (Homo sapiens), sequence (Q969F8 whole entry, looked up): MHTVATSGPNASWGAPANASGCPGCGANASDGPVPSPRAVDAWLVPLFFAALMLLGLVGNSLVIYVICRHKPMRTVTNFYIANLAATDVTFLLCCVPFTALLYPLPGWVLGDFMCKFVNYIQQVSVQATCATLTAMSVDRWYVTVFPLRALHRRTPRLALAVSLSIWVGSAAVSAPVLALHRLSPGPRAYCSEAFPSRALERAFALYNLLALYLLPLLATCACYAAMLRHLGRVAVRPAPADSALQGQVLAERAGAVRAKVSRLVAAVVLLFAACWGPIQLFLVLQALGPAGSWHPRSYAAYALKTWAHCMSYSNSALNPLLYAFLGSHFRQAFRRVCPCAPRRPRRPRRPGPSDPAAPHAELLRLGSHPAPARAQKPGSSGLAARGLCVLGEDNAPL

Assay [5] is described as follows: G protein-coupled receptor (GPCR) small molecule agonists, calcium flux assay: HEK293 wild type cell line counter screen (AID 1920065). The essentials: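 Readout: fluorescence at 480 nm excitation/540 nm emission, sampled at 1 s intervals for 3 min. Cells had been cultured 18 h, then dye-loaded 1 h at 37 C before compound or ATP addition.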
Assay [6] is described as follows: p53 small molecule agonists, cell-based qHTS assay with human liver microsomes (AID 1963577). Summed up:
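p53RE-bla reporter cells were pre-incubated 5 h at 37 C, then treated with compounds plus human liver microsomes (0.5 mg/mL final) and NADPH (0.5 mg/mL final) for 16 h at 37 C. Beta-lactamase activity was read by LiveBLAzer fluorescence after 2 h at room temperature.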
On the technique in general: Quantitative high-throughput screening tests each substance at several concentrations.

Assay [7] can be described thus: p53 small molecule agonists, cell-based qHTS assay with rat liver microsomes (AID 1963578). Summed up: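 p53RE-bla cells were exposed to compounds together with rat liver microsomes (0.5 mg/mL final) and NADPH (0.5 mg/mL final) for 16 h at 37 C, then read by LiveBLAzer beta-lactamase fluorescence after 2 h at room temperature.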
Assay [8] can be described thus: p53 small molecule agonists, cell-based qHTS assay with human liver microsomes: qHTS cell viability counter screen (AID 1963579). Further: nearly all actives have a fitted effect of over 45% in size. Summed up:
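p53RE-bla cells (4,000/well) were pre-incubated 5 h at 37 C, then given compounds in DMSO plus human liver microsomes (0.5 mg/mL final) and NADPH (0.5 mg/mL final) for 16 h at 37 C. Viability was read by CellTiter-Glo luminescence.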

Assay [9] is described as follows: p53 small molecule agonists, cell-based qHTS assay with rat liver microsomes: qHTS cell viability counter screen (AID 1963580). Further: nearly all actives have a fitted effect of over 45% in size. Summed up: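 Viability is assessed in parallel with the p53 reporter read: HCT-116 p53RE-bla cells receive compounds plus rat microsomes and NADPH (0.5 mg/mL final apiece), incubate 16 h at 37 C, and then CellTiter-Glo luminescence is recorded.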

Assay [10] can be described thus: p53 small molecule agonists, cell-based qHTS assay (AID 1963582; active means well fitted activation curve with a large enough effect in the signal ratio in the repeat runs, not every such curve was filed as active; the % refers to the signal ratio). The essentials: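 Compounds are pin-transferred in DMSO onto p53RE-bla cells and incubated 16 h at 37 C. The B/G FRET beta-lactamase substrate is then applied for 2 h at RT and fluorescence recorded.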
Assay [11] deals with 5-hydroxytryptamine receptor 2A (Homo sapiens) (UniProt P28223). Briefly: 5-hydroxytryptamine receptor 2A (HTR2A) small molecule agonists, cell-based qHTS assay (AID 1963587). Further: nearly all actives have a fitted effect of over 30% in size. The essentials:
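CHO cells stably expressing human HTR2A, plated 18 h, loaded with calcium dye 1 h at 37 C. Agonist mode: compounds added and intracellular calcium fluorescence recorded kinetically for 2 min at 1 sec intervals.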

In assay [12] the target is Muscarinic acetylcholine receptor M1 (Homo sapiens) (UniProt P11229). Briefly: Cholinergic receptor muscarinic 1 (CHRM1) small molecule antagonists, cell-based qHTS assay (AID 1963588). Further: nearly all actives have a fitted effect of over 40% in size. Summed up: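 CHRM1-CHO calcium-flux assay, antagonist mode. Cells were seeded 18 h, dye-loaded 1 h at 37 C and given compound for 5 min at RT, then acetylcholine was added at 50nM. FDSS fluorescence was read 3 min; 15 concentrations, three runs.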
Muscarinic acetylcholine receptor M1 (Homo sapiens), sequence (P11229 whole entry, looked up): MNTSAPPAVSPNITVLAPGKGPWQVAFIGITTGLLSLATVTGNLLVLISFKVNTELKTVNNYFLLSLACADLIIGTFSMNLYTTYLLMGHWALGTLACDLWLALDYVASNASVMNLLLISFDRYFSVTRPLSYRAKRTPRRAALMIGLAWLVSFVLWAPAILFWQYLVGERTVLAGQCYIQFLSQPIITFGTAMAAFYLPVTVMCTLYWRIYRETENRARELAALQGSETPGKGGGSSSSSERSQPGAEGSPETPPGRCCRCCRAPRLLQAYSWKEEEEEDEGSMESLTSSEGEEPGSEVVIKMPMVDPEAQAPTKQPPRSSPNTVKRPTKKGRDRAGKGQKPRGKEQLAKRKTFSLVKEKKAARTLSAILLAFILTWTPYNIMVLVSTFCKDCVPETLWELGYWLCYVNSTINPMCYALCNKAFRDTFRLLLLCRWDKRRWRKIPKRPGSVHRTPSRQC

The target is the same in assay [13]. Put plainly: Cholinergic receptor muscarinic 1 (CHRM1) small molecule agonists, cell-based qHTS assay (AID 1963589). Further: nearly all actives have a fitted effect of over 35% in size. The essentials:
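Each compound was tested at 15 concentrations across three independent runs on dye-loaded CHO cells stably expressing human CHRM1, reading intracellular calcium fluorescence kinetically at 1 sec intervals.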

Assay [14] in a line: cAMP Responsive Elements (CRE) small molecule agonists, cell-based qHTS assay (AID 1963590). Summed up: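 Cell line: CRE-bla HEK 293T; medium DMEM/10% dialyzed FBS/0.1 mM NEAA/1 mM pyruvate/25 mM HEPES; 3 h compound exposure; beta-lactamase FRET readout after 2 h substrate loading at RT.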
A short description of assay [15]: cAMP Responsive Elements (CRE) small molecule antagonists, cell-based qHTS assay (AID 1963591; active means well fitted inhibition curve with a large enough effect in the signal ratio in the repeat runs, not every such curve was filed as active; the % refers to the signal ratio). The essentials:
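Inhibition of NKH477-driven (0.25 uM final) CRE-beta-lactamase signal in HEK293T cells, 3 h compound exposure at 37 °C, detected by FRET substrate fluorescence.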

Assay [16] has as its target Beta-2 adrenergic receptor (Homo sapiens) (UniProt P07550). Briefly: Adrenergic beta2 receptor (ADRB2) small molecule antagonists, cell-based qHTS assay (AID 1963592). Further: series mostly up to about 92 µM; nearly all actives have a fitted effect of over 50% in size. Summed up: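 Cells (CHO, stable ADRB2 overexpression) incubated 18-20hr at 37C; compounds added from DMSO; agonist mix (1nM isoproterenol, 100uM IBMX, 25uM Ro-20-1724) added; 0.5hr RT; d2-cAMP and anti-cAMP-cryptate added; 1hr RT; 665/615 nm read.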

For assay [17] the target is unchanged. Briefly: Adrenergic beta2 receptor (ADRB2) small molecule agonists, cell-based qHTS assay (AID 1963593).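 Further: CHO cells stably overexpressing human ADRB2.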 Summed up:
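CHO cells stably over-expressing ADRB2 were plated overnight at 37C, then dosed with compounds plus a stimulation mix containing 100uM IBMX and 25uM Ro-20-1724 for 0.5hr at room temperature. cAMP was measured by HTRF competition, 1hr.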

In assay [18] the target is D(2) dopamine receptor (Homo sapiens) (UniProt P14416). Briefly: Dopamine D2 receptor (DRD2) small molecule antagonists, cell-based qHTS assay (AID 1963595; active means well fitted inhibition curve with a large enough effect in the signal ratio in the repeat runs, with a control signal flat; the % refers to the signal ratio). The essentials:
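Cells were plated and grown for 24 h at 37 °C. Ro20-1724 (0.1 mM final) went in first, then compound for 10 min. NKH477 (200 nM) with quinpirole (12 nM) followed for 30 min at RT, then HTRF detection reagents for 1 h.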

Assay [19] has the same target. Briefly: Dopamine D2 receptor (DRD2) small molecule agonists, cell-based qHTS assay (AID 1963594). Further: nearly all actives have a fitted effect of over 35% in size. Summed up:
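HEK293 cells stably expressing human DRD2, pre-treated with PDE inhibitor Ro20-1724 (0.1 mM final) and compound 10 min at room temperature, then stimulated with NKH477 (200nM […]) for 30 min. cAMP read by HTRF (665/620 nm).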

Where “and” joins values, the source holds several entries; their conditions need not be identical. Equal values may be shown once. Results filed as inconclusive are left out. Calls of active or inactive are those of the source. Unless noted, the call rests on the fitted dose curve.

5-hydroxytryptamine receptor 2A (Homo sapiens), sequence (P28223 whole entry, looked up): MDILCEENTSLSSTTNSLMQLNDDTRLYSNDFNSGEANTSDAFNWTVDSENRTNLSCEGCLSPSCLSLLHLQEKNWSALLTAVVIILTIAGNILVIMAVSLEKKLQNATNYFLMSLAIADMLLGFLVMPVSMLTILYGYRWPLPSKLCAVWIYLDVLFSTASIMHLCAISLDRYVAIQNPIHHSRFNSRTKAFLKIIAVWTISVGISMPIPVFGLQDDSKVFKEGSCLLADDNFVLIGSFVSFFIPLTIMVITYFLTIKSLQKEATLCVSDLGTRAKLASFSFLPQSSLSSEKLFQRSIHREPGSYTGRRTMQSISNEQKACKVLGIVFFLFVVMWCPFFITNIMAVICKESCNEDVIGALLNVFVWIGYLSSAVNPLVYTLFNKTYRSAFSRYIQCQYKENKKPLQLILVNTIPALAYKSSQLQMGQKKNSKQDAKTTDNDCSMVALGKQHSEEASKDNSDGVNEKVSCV
D(2) dopamine receptor (Homo sapiens), sequence (P14416 whole entry, looked up): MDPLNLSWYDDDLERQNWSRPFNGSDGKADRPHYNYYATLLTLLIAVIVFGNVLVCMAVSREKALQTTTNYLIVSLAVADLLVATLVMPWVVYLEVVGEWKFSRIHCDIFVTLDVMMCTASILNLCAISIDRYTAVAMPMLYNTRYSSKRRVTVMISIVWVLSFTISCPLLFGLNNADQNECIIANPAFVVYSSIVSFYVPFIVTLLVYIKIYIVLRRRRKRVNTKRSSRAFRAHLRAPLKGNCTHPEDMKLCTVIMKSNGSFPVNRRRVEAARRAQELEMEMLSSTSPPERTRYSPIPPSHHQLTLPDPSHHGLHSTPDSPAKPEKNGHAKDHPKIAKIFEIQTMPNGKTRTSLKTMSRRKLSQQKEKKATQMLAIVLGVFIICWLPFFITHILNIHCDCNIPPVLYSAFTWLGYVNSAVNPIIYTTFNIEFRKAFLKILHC
Gonadotropin-releasing hormone receptor (Homo sapiens), sequence (P30968 whole entry, looked up): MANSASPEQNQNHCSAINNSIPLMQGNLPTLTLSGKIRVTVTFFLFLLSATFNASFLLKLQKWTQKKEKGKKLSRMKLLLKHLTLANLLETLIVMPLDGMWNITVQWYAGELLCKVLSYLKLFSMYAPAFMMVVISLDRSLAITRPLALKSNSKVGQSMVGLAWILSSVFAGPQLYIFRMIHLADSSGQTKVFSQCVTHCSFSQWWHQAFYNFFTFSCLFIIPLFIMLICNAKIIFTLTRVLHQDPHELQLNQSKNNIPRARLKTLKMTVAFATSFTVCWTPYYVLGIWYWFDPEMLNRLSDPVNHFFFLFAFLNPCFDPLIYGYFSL
Beta-2 adrenergic receptor (Homo sapiens), sequence (P07550 whole entry, looked up): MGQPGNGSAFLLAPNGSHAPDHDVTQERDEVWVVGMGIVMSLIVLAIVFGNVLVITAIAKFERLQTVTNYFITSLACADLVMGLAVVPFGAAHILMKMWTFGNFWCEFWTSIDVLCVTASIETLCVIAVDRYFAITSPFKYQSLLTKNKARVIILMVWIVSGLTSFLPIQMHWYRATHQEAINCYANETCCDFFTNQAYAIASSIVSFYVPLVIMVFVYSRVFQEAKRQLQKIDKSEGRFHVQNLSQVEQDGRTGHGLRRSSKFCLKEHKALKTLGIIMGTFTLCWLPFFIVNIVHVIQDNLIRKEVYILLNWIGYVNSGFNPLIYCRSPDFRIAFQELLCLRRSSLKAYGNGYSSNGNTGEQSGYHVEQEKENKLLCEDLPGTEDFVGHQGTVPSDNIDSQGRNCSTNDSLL

In the case of `O=C[O][Al]([O]C=O)[O]C=O`, the Potency result in assay [1], in [2], in assay [3], in [4], in assay [5] and in assay [6] was “inactive” in each case. The Potency entry in assay [7], in assay [8], in assay [9], in assay [10], in assay [11] and in assay [12] was “inactive” each time. The Potency result in assay [13], in assay [14], in assay [15], in assay [16], in assay [17] and in assay [18] was “inactive” in each case.

Turning to `BrC1CCC(Br)C(Br)CCC(Br)C(Br)CCC1Br` (stereo unspecified), the Potency was 17.2 µM (active) in assay [1]; 9.65 µM (active) and 16.3 µM (active) in [2]. Besides, the Potency entry in assay [3], in assay [4], in assay [5], in assay [6], in assay [7] and in assay [8] was “inactive” in each case. In addition, the Potency entry in assay [9], in assay [11], in assay [12], in assay [13], in [16] and in assay [19] was “inactive” throughout. The Potency result in assay [18] was “inactive”.

On to `Cc1c(O)cccc1C(=O)N[C@@H](CSc1ccccc1)[C@H](O)CN1C[C@H]2CCCC[C@H]2C[C@H]1C(=O)NC(C)(C)C`, for which the Potency in assay [1] was 11.9 µM (active). The Potency entry in assay [2], in assay [3], in [4], in [5], in [6] and in assay [7] was “inactive” in each case. Besides, the Potency result in [8], in [9], in [19] and in assay [18] was “inactive” in each case.

For the compound `O=C(O)c1ccc(OCCCOc2ccc(C(=O)O)cc2)cc1`, the Potency result in assay [1], in assay [2], in [3], in assay [4], in assay [5] and in [6] was “inactive” in each case. The Potency result in assay [7], in assay [8], in assay [9], in assay [10], in assay [11] and in assay [12] was “inactive” each time. Also, the Potency entry in [13], in assay [14], in assay [15], in [16], in assay [17] and in [19] was “inactive” each time. For the same compound, the Potency result in [18] is “inactive”.

As for `CN(C)Cc1ccccc1O`, the Potency result in assay [1], in assay [2], in assay [3], in [4], in [5] and in assay [6] was “inactive” in each case. In addition, the Potency entry in [7], in assay [8], in assay [9], in assay [10], in assay [11] and in assay [12] was “inactive” in each case. The Potency result in assay [13], in assay [14], in assay [16], in [17], in assay [19] and in [18] was “inactive” in each case.

Turning to `Cc1cccc(N(C)C)c1`, the Potency result in assay [1], in assay [2], in assay [3], in [4], in [5] and in assay [6] was “inactive” throughout. Further, the Potency entry in [7], in [8], in [9], in [10], in assay [11] and in assay [12] was “inactive” throughout. For the same compound, the Potency result in assay [14], in assay [15], in assay [17], in assay [19] and in assay [18] was “inactive” throughout.

For the compound `CCCCC(=O)N(C)C`, the Potency result in [1], in assay [2], in assay [3], in [4], in [5] and in [6] was “inactive” in each case. The Potency entry in assay [7], in assay [8], in [9], in assay [10], in assay [11] and in assay [12] was “inactive” each time. Moreover, the Potency result in assay [13], in [14], in [15] and in assay [19] was “inactive” each time.

Consider `CCc1c(C(=O)O)c(=O)cnn1-c1ccc(Cl)cc1`, for which the Potency entry in assay [1], in assay [2], in assay [3], in [4], in assay [5] and in assay [6] was “inactive” in each case. The Potency entry in assay [7], in assay [8], in assay [9], in [10], in [11] and in [12] was “inactive” throughout. Besides, the Potency result in [13], in [14], in assay [15], in assay [16] and in [19] was “inactive” throughout.
